Hits are enriched below; roughly 18% of the tested compounds scored in any of these assays.
CtBP-E1A blk = inhibitors of CtBP/E1A interaction; AlphaScreen GST-E1A/His-CtBP binding, 1536-well; stronger effect = lower value; activity change, % (concentration not given with the values); 0.49% of 340,000 active; AID 651724; in the data active = activity change below about -65%; inconclusive = mostly about -30% to -63%
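GST-E1A and His-tagged CtBP (125 nM each as 5X stock) were preincubated with pin-transferred compound for 2 h at 37 °C in the dark, then glutathione donor and nickel acceptor beads were added for 1 h before AlphaScreen reading.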
DT40 TDP1 no CPT = qHTS for Inhibitors of human tyrosyl-DNA phosphodiesterase 1 (TDP1): qHTS in cells in absence of CPT. DT40 Tdp1-/- hTDP1 cells, no CPT, ATP luminescence, 48 h. Potency, µM (highest dose often 46.2 µM), inactives show at the highest dose activity change, negative = growth inhibition, usual class: inhibitors. 15% of 420,000 active; also: potency is read from the fitted curve at half-maximal effect; nearly all actives have a fitted effect of over 55% in size
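Growth kinetics read by CellTiter-Glo luminescence after ≥48 hr at 37 °C. Cells: DT40 Tdp1-/- stably carrying human TDP1, 400 per well, compound exposure in the absence of CPT (DMSO vehicle).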
IL1B secr inh = inhibitors of inflammasome signaling (IL-1 beta secretion). 4.7% of 360,000 active. activity change, % at 57.5 µM. THP-1 LPS/ATP IL-1B secretion, AlphaLISA, 16 h; stronger effect = lower value; in the data active = activity change below about -50%; inconclusive = mostly about -30% to -49%
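Secreted IL-1B measured by AlphaLISA bead assay after 16 h compound exposure of THP-1 cells; compounds (final up to 57.5 uM) added 1 h before LPS (250 ng/mL) and ATP (1.25 mM) stimulation; lower signal means less secretion.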
TDP1 cell CPT = DT40-hTDP1 cell growth loss with CPT; chicken DT40 Tdp1-/-;hTDP1 cells + 20 nM CPT, ATP luminescence, 48 h; Potency, µM (doses to about 46.2 µM), inactives show top-dose activity change, negative = growth inhibition, most hits filed as inhibitors; 12% of 420,000 active; also: potency is read from the fitted curve at half-maximal effect; nearly all actives have a fitted effect of over 55% in size
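Chicken DT40 Tdp1-/- cells complemented with human TDP1, 400 cells/well, exposed to compounds plus 20 nM camptothecin for at least 48 h at 37 C; viability read as ATP content by CellTiter-Glo luminescence.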
Six1-Eya2 inh = Six1/Eya2 interaction inhibition. Q15475+O00167. AlphaScreen GST-Six1/His-Eya2 binding, biochemical; stronger effect = lower value. activity change, % (test concentration not listed). 0.56% of 360,000 active. AID 651725; in the data active = activity change below about -65%; inconclusive = mostly about -30% to -63%
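Homogeneous AlphaScreen proximity assay pairing GST-Six1 with His-tagged Eya2 (added as 5X mix: 250 nM and 500 nM) in 50 mM Tris pH 8.0, 300 mM NaCl, 1 mM TCEP. Glutathione donor and nickel acceptor beads; 1 h, 37 °C, dark.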
TDP1 inh = blocks human tyrosyl-DNA phosphodiesterase 1; recombinant TDP1, AlphaScreen DNA substrate cleavage; Potency, µM (titrated, usually from 130 µM), without a hit: at the highest dose activity change, negative = inhibition, hits mostly inhibitors; 0.28% of 350,000 active; also: potency is read from the fitted curve at half-maximal effect; nearly all actives have a fitted effect of over 40% in size
Target sequence (Q9NUW8 whole entry, looked up): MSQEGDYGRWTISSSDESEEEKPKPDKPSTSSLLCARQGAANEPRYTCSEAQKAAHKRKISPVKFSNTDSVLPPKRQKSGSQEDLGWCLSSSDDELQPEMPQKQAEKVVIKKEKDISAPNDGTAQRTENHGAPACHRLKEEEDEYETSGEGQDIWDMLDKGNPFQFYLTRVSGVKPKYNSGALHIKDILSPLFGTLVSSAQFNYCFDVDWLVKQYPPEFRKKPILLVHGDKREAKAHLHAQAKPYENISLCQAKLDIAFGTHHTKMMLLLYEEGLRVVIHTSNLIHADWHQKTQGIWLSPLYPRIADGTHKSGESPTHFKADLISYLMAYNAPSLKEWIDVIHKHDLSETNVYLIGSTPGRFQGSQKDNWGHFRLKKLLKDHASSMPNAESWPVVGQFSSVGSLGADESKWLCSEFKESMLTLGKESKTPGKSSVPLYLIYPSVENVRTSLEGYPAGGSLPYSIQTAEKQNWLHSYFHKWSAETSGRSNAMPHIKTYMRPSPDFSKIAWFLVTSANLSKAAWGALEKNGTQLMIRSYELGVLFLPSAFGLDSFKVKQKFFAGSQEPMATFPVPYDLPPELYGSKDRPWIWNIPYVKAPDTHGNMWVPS
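Compounds were preincubated with Tdp1 (1 nM final) for 15 min at room temperature before substrate (15 nM final) started a 5 min reaction; beads (10 ug/ml final) were then added for 10 min before AlphaScreen detection.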
Numbers without * were called inactive; ? = inconclusive; . = not tested or not shown. Unless noted, calls follow the shape of the dose curve; as a rule, active = well fitted curve in the direction sought with a large enough effect; inconclusive = small, poorly fitted or top-dose-only effect, or another doubt; inactive = no such curve, though single readings can be large; an effect the other way counts as inactive or inconclusive. % is scaled to controls: 0 for no effect and ±100 for the full control effect.

SMILES	CtBP-E1A blk	DT40 TDP1 no CPT	IL1B secr inh	TDP1 cell CPT	Six1-Eya2 inh	TDP1 inh
Cc1cccc(N2CCN(C(=O)c3cc(COc4ccc(F)c(F)c4)on3)CC2)n1	-2	1%	9	3%	-5	-7%
CN1CCN(c2ncncc2-c2ccoc2)CC1	.	-9%	.	-9%	.	.
COc1ccc(OC)c(C2CC(=O)c3c([nH]c(C(=O)OCC4CCCCC4)c3C)C2)c1 (stereo not given)	.	?	.	21µM*	.	7%
CCC(C(=O)NCC1CCCO1)N(C(=O)CNS(=O)(=O)c1ccccc1)c1ccc(F)cc1 (stereo not given)	20	-18%	-7	-2%	0	20%
CCC(=O)c1ccc(OCC(=O)OCC(=O)c2cc(C)n(CC3CCCO3)c2C)cc1 (stereo not given)	?	8%	-2	2%	-12	1%
COc1ccc(CC(=O)NCCc2sc(-c3ccc(Cl)cc3)nc2C)cc1OC	.	21µM*	.	?	.	-1%
Cc1ccc(C(=O)O/N=C/c2c(N3CCOCC3)n(C)c3ccccc23)cc1	-1	4.1µM*	55	3.3µM*	-7	3%
CCn1ncc2c1C(=O)NC1c3ccccc3C(=O)N21 (stereo not given)	2	?	-10	6%	2	2%
CCSc1nnc(-c2sc3nnc(-c4ccccc4)c(-c4ccccc4)c3c2N)o1	18	23µM*	?	13µM*	23	-6%
CSc1ccc(/C=N/n2c(C3CCCCC3)n[nH]c2=S)cc1	-9	?	-62*	?	-10	.
CC1(C(=O)NS(=O)(=O)C2CC2)CCN(C(=O)c2cccc(Cl)c2)C1 (stereo not given)	7	2%	0	-22%	13	.
FC(F)(F)c1cc(Sc2ccccc2)nc(-c2ccccn2)n1	5	15µM*	5	?	5	0%
CCCN(C(=O)c1cc2c(s1)-c1c(C)cccc1OC2)c1ccc(OCC)cc1	.	5.2µM*	.	5.2µM*	.	-1%
CC(=O)N1CCc2c(sc(NC(=O)CN3C(=O)c4ccccc4C3=O)c2C(N)=O)C1	-10	-15%	11	-9%	2	.
Cc1cccc(C)c1NC(=O)/C(=C/c1ccco1)c1ccccc1	-11	13µM*	-16	18µM*	-1	3%
COc1cc(/C=C/c2cccc[n+]2C)ccc1OCC(=O)Nc1ccccc1	-1	-20%	-17	-31%	7	.
COC(=O)c1c(-c2ccsc2)sc2ccc(-c3cc(OC)c(OC)c(OC)c3)cc12	-2	9.2µM*	1	?	-11	1%
CC(=O)Nc1ccc(S(=O)(=O)N[C@@H](C)C(=O)OCC(=O)c2ccc(Br)s2)cc1	1	-22%	14	-8%	12	.
COc1cc(OC)c(OC)cc1CN1CCCC(C(=O)N2CCCCC2)C1 (stereo not given)	0	-11%	-14	-8%	7	-4%
C(=C\c1ccnc2ccccc12)/c1ccccc1	.	13µM*	.	?	.	.
O=C(COC(=O)/C=C/c1ccc(S(=O)(=O)N2CCOCC2)cc1)NCc1ccc(Cl)cc1	4	26µM*	4	?	-1	3%
O=C(C1CC1)N1c2ccccc2Sc2ccccc21	4	?	-27	?	5	5%
Cc1cc(S(=O)(=O)NCCN2CCOCC2)c(C)s1	1	-2%	10	-10%	5	6%
COc1ccc(CN2CCC[C@]3(N[C@H](c4ccccc4)[C@@H]4C(=O)N(Cc5ccccc5)C(=O)[C@@H]43)C2=O)cc1	-4	18µM*	-3	?	-4	.
Cc1ccc2oc(=O)cc(CN3CC(C)OC(C)C3)c2c1 (stereo not given)	.	-6%	7	4%	4	0%
SMILES	CtBP-E1A blk	DT40 TDP1 no CPT	IL1B secr inh	TDP1 cell CPT	Six1-Eya2 inh	TDP1 inh
Cc1cc(C)cc(Nc2nc(-c3ccc(S(=O)(=O)N4CCCC4)cc3)cs2)c1	-2	7.3µM*	?	8.2µM*	-20	5%
COc1ccc(N(CCC(=O)O)S(=O)(=O)c2ccc(C)c(C)c2)cc1	6	-7%	7	-2%	6	.
CCN1CCN(c2cc(C)c3cc(NC(=S)NCCCN4CCc5ccccc5C4)ccc3n2)CC1	-23	15µM*	-23	?	-6	3%
COc1ccc(NC(=O)C2(C)CCN2Cc2ccccc2Cl)cc1OC (stereo not given)	-24	8.2µM*	?	9.2µM*	-14	.
COc1cccc(-c2cc(NC=O)c3ncc(-c4cccc(C(=O)N(C)C)c4)n3c2)c1	-25	?	-12	?	?	.
COc1ccc(N2CCN(C(=O)CCS(=O)(=O)c3ccc4c(c3)NC(=O)CO4)CC2)cc1	-4	16µM*	47	?	0	2%
CN1CCC(N(C)S(=O)(=O)c2ccc(NC(=O)c3ccc(S(=O)(=O)N(C)C)cc3)cc2)CC1	0	-27%	-11	0%	-3	0%
C=Cc1ccc2c(c1)N(C)C(=C)S2	1	23µM*	-11	16µM*	4	8%
O=C(NC1(C(F)(F)F)N=C(c2ccccc2)N(Cc2ccccc2)C1=O)c1ccc(F)cc1 (stereo not given)	.	?	.	21µM*	.	3%
Cc1nn(C)c(C)c1CCC(=O)N1CCCC(C(=O)c2cccc(OC(C)C)c2)C1 (stereo not given)	2	?	1	18µM*	0	3%
CC1(Cc2ccccc2Cl)C(=O)Nc2c(Cl)cccc21 (stereo not given)	-15	?	-25	29µM*	-19	.
O=C(C1CCN(S(=O)(=O)c2cccc3nsnc23)CC1)N1CCn2c1nc1ccccc12	7	16µM*	17	?	0	8%
Cn1cc(SCC(=O)NCc2ccc3c(c2)OCO3)c2ccccc21	1	?	-7	-4%	-6	7%
Cc1cccc(NC(=O)C2CCN(S(=O)(=O)c3ccc4c(c3)OCCO4)CC2)n1	-16	-25%	-4	-13%	6	0%
COc1ccc(C(CCNCc2ccc(N(C)C)cc2)c2ccccc2OC)cc1 (stereo not given)	-75*	15µM*	-101*	18µM*	-74*	.
Cc1ccc(CNC(=O)C(=O)NCCC2CCCCN2S(=O)(=O)c2ccccc2)cc1 (stereo not given)	4	15µM*	-5	?	-5	1%
